Compounds without any hit were thinned out: in the full panel of roughly 83,000, 20% have a hit.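 Single-concentration screen, 48 h exposure, 96-well plates. Endpoint: percent growth. Below 10 = active.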 Unmarked numbers belong to inactive results. Calls of active or inactive are those of the source.
Experiments:
Experiment in all cases: NCI-60 one-dose screen, 48 h (100 = growth as untreated, 0 = no growth, -100 = all killed)
Conditions in all cases: 10 µM unless noted
[1] = test system: SK-MEL-2 melanoma
[2] = test system: EKVX NSCLC
[3] = test system: SN12C renal
[4] = test system: UO-31 renal
[5] = test system: TK-10 renal
[6] = test system: ACHN renal
[7] = test system: A498 renal
[8] = test system: CCRF-CEM leukemia
[9] = test system: MOLT-4 leukemia
[10] = test system: SR leukemia
[11] = test system: RPMI-8226 leukemia
[12] = test system: OVCAR-5 ovarian
[13] = test system: OVCAR-4 ovarian
[14] = test system: SK-OV-3 ovarian
[15] = test system: IGROV1 ovarian
[16] = test system: OVCAR-3 ovarian
[17] = test system: HS 578T breast
[18] = test system: NCI/ADR-RES ovarian
[19] = test system: OVCAR-8 ovarian
[20] = test system: CAKI-1 renal

Row | SMILES | growth [1] | growth [2] [%] | growth [3] | growth [4] | growth [5] | growth [6] | growth [7] [%] | growth [8] | growth [9] | growth [10] | growth [11] | growth [12] [%] | growth [13] [%] | growth [14] [%] | growth [15] | growth [16] | growth [17] [%] | growth [18] | growth [19] | growth [20] [%]
1 | O=[N+]([O-])c1cnc(Sc2ccncn2)s1 | -58% (active) | 61.7 | 63.6% | -88.3% (active) | 4.67% (active) | -97.8% (active) | 88 | -32.3% (active) | -42.3% (active) | -69.7% (active) | -64.1% (active) | 94.1 | 53.9 | 114 | -80.7% (active) | -95.5% (active) | 58 | 67% | – | –
2 | O=[N+]([O-])c1ccc(Sc2ncccn2)c([N+](=O)[O-])c1 | 48.5% | 65.8 | 58.5% | 1.15% (active) | 53.7% | 27.8% | 72.5 | -37.2% (active) | -25.8% (active) | -20.3% (active) | -29.3% (active) | 81.1 | 51.8 | 95.2 | -9.02% (active) | 7.76% (active) | 88.6 | 53.8% | 65.8% | –
3 | CC(C)C1=CC2=C(C=O)C[C@@H]3[C@](C)(CCC[C@@]3(C)C(=O)OCC#CCN3CCCC3)[C@H]2CC1 | 94% | 98.2 | 83.7% | 61.6% | 93.6% | 97.3% | 88.6 | 63.9% | 66.9% | 26.4% | 33.8% | 88.1 | 78.1 | 81.8 | 75.4% | 88.7% | 67.9 | 82.2% | 77.9% | –
4 | O=C(CSc1nc2ccccc2[nH]1)c1ccc(N2CCOCC2)cc1 | 113% | 80.4 | 105% | 85.5% | 118% | 105% | 85.8 | 103% | 135% | 129% | 109% | 102 | 96.5 | 101 | 105% | 106% | 99 | 91.9% | 96% | –
5 | CCN(CC)c1ccc(N=O)cc1 | 90.8% | 91.1 | 56.3% | 26% | 47.3% | 6.07% (active) | 100 | 21.4% | 44.9% | 26.5% | 91.3% | 103 | 66.7 | 96 | 15% | 28.5% | – | 52% | 55.4% | –
6 | C=C1CCC2C3(C)COC(c4ccc(N(C)C)cc4)OC3CCC2(C)C1C/C=C1/C(=O)OCC1O (stereo unspecified) | 45.1% | 85.7 | 44.9% | 54.2% | 94.3% | 79.3% | 109 | -41.6% (active) | 37.7% | 21.9% | -52.9% (active) | 96.3 | 68.3 | 84 | 39.3% | – | – | 65.1% | 47.5% | –
7 | CCOC(=O)c1c(NS(=O)(=O)c2ccc(C)cc2)sc2c1CCC1(C2)OCCO1 | 90.3% | 94.6 | 95.1% | 82.6% | 120% | 95.1% | 98 | 96.2% | 85.8% | 94.3% | 86.7% | 88.8 | 91.4 | 90.1 | 109% | 103% | 81.3 | – | 95.7% | –
8 | COc1ccc(/C=C2/C(=O)NC(SCC(=O)N3CCN(c4cc5c(cc4F)c(=O)c(C(=O)O)cn5C4CC4)CC3)=NC2N)cc1OC (stereo unspecified) | 111% | 87.6 | 104% | 86.9% | 112% | 104% | 107 | 99.4% | 109% | 108% | – | 104 | 107 | 121 | 107% | 107% | 105 | – | 106% | –
9 | Cc1ccc(-c2cc3nc(C(Cl)Cl)nc(-c4ccccc4C)n3n2)cc1 | 94.5% | 71.1 | 86.7% | 75.3% | 54.8% | 49.1% | 74.4 | 96.1% | 62.9% | 17.7% | 48.1% | 92.7 | 74.9 | – | 83.7% | 22.4% | 82.2 | 60.3% | 90.5% | –
10 | COc1ccc2c(c1)[nH]c(=O)c1c3cccc(F)c3cn21 | 63.3% | 46.8 | 39.3% | 33.1% | 46.8% | 37.7% | 59.3 | -17.5% (active) | 36.3% | 39.9% | -49.8% (active) | 47.9 | 47.8 | 42.3 | 6.16% (active) | – | – | – | 27.4% | –
11 | COc1ccc2c(c1)[nH]c(=O)c1c3cc(C)c(C)cc3cn21 | -4.76% (active) | 35.4 | -43.6% (active) | -31.4% (active) | -34% (active) | 17.5% | 42 | -68.1% (active) | -10.9% (active) | 31.9% | -32.2% (active) | 28.8 | 42.4 | 43.3 | -21.7% (active) | – | – | 8.27% (active) | -27.5% (active) | –
12 | O=C(NNC(=O)N1c2ccccc2C=Cc2ccccc21)c1ccccc1 | 119% | 91.7 | 102% | 96% | 96% | 102% | 103 | 98.9% | 102% | 96.6% | 104% | 103 | 103 | 112 | 110% | 113% | 109 | 99.8% | 105% | –
13 | CN1C(=O)N(C)C2C1NN=c1s/c(=C\C=C\c3ccccc3)c(=O)n12 (stereo unspecified) | 61.6% | 69.9 | 83.5% | 70.3% | 80% | 63.8% | – | 53.8% | 65.2% | 24.3% | 84.9% | 85.9 | 81.9 | 65.7 | 50.7% | 12% | 59.6 | 36.4% | – | 46.1
14 | CCCC(=O)Oc1ccc(/C(=C(\C)c2ccccc2)c2ccc(OCCN(CC)CC)cc2)cc1 | 97.2% | 99.3 | 86.3% | 51.4% | 86% | 90.7% | 93.7 | 69.7% | 53.7% | 28.2% | 55.4% | 88.7 | 86.6 | 91.7 | 90.7% | 94.9% | 42.6 | 86.7% | 83.3% | –
15 | S=C(S)NCCc1c[nH]c2ccccc12 | 99.6% | 100 | 91.8% | 62.8% | 128% | 101% | – | 81.5% | 93.6% | 94.9% | 92.4% | 102 | 111 | 121 | 81.9% | 101% | 99.5 | 101% | – | 81.2
16 | O=C(C1=Cc2cc3ccccc3n2Cc2cnnn21)c1ccccc1 | 44.1% | 82.9 | 50.3% | 64.8% | 72.7% | 74.6% | 71.7 | 53% | 42.1% | – | 53.1% | 89.2 | 82.7 | 67.8 | 44.6% | 26.9% | – | – | 51.8% | –

— PubChem BioAssay (NCI)
